Hits are enriched below; roughly 19% of the tested compounds scored in any of these assays.
uPA surface inh = qHTS for Inhibitors of Cell Surface uPA Generation; Potency, µM (doses to about 38.3 µM), without a hit: at the top dose activity change, negative = inhibition, hits mostly inhibitors; hit rate 0.31% among 330,000; cell surface uPA generation assay, qHTS; active means well fitted inhibition curve with a large enough effect; inconclusive means small, poorly fitted or top-dose-only effect; inactive means no such curve, though single readings can be large or run the other way; tested in mouse RAW 264.7 cells; further: potency means the concentration at half of the fitted maximal effect; nearly all actives have a fitted effect of over 55% in size
TDP1 cell CPT = qHTS for Inhibitors of human tyrosyl-DNA phosphodiesterase 1 (TDP1): qHTS in cells in presence of CPT. chicken DT40 Tdp1-/-;hTDP1 cells + 20 nM CPT, ATP luminescence, 48 h. Potency, µM (series often up to 46.2 µM), inactives show top-dose activity change, negative = growth inhibition, actives largely listed as inhibitors. hit rate 12% among 420,000; further: potency means the concentration at half of the fitted maximal effect; nearly all actives have a fitted effect of over 55% in size
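Cell growth measured by CellTiter-Glo luminescence after a minimum 48 h, 37 C compound exposure with 20 nM CPT in Tdp1-knockout DT40 cells stably expressing hTDP1, seeded 400/well; qHTS titration format.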
HT1080 IDH1KD tx = qHTS for induction of synthetic lethality in tumor cells producing 2HG: qHTS for the HT-1080-IDH1KD cell line; Potency, µM (series often up to 46.1 µM), without a hit: at the highest dose activity, negative = toxicity, actives largely listed as cytotoxic; hit rate 2% among 360,000; HT-1080 IDH1 knockdown viability, ATP luminescence, 48 h;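 further: potency means the concentration at half of the fitted maximal effect; 0% = DMSO wells and -100% = cell-free medium wells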
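In this qHTS, HT-1080 cells depleted of IDH1 are exposed for 48 h at 37 °C to compound titrations. Toxicity is scored from CellTiter-Glo luminescence, with DMSO as full viability and medium alone as none.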
TDP1 cell noCPT = qHTS for Inhibitors of human tyrosyl-DNA phosphodiesterase 1 (TDP1): qHTS in cells in absence of CPT | DT40 Tdp1-/- hTDP1 cells, no CPT, ATP luminescence, 48 h | Potency, µM (doses to about 46.2 µM), for the others: at the top dose activity change, negative = growth inhibition, usual class: inhibitors | hit rate 15% among 420,000; further: potency means the concentration at half of the fitted maximal effect; nearly all actives have a fitted effect of over 55% in size
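Chicken DT40 Tdp1-/- cells stably complemented with human TDP1 were seeded at 400 cells/well with DMSO in place of 20 nM camptothecin. After compound pinning, cells grew at least 48 hr at 37 °C; viability read by CellTiter-Glo luminescence.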
IL-1B inflam inh = qHTS for Inhibitors of Inflammasome Signaling: IL-1-beta AlphaLISA Primary Screen | THP-1 LPS/ATP IL-1B secretion, AlphaLISA, 16 h; hits give low values | AID 743279, 2014 | hit rate 4.7% among 360,000 | activity change, % at 57.5 µM; in the data active means activity change below about -50%; inconclusive means mostly about -30% to -49%
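THP-1 cells pretreated 1 hr with compounds (up to 57.5 uM final), then stimulated with LPS (250 ng/mL final) plus ATP (1.25 mM final); secreted IL-1B measured by AlphaLISA after 16 hr, decreased signal indicating inhibition.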
HT1080NT lethal = qHTS for induction of synthetic lethality in tumor cells producing 2HG: qHTS for the HT-1080-NT fibrosarcoma cell line | HT-1080-NT fibrosarcoma viability, CellTiter-Glo ATP luminescence, 48 h | Potency, µM (highest dose often 46.1 µM), without a hit: at the top dose activity, negative = less viability, hits mostly cytotoxic | hit rate 1.6% among 360,000 | AID 686970, 2013;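 further: NT is the 2HG producing partner of a matched IDH1 knockdown line; potency means the concentration at half of the fitted maximal effect; 0% = DMSO-treated cells and -100% = media-only wells without cells; nearly all actives have a fitted effect of over 55% in size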
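A 48-hour cytotoxicity screen used HT-1080-NT cells plated 2 hours before compound delivery. ATP-based CellTiter-Glo luminescence measured viability, normalized to DMSO and no-cell controls.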
An asterisk follows results filed as active; ? = inconclusive; . = no result shown. Unless noted, the call rests on the fitted dose curve; in most records, active means well fitted curve in the direction sought with a large enough effect; inconclusive means small, poorly fitted or top-dose-only effect, or another doubt; inactive means no such curve, though single readings can be large; an effect the other way counts as inactive or inconclusive. Unless noted, on the % scale 0 is the no-effect control and ±100 the full control effect.

SMILES	uPA surface inh	TDP1 cell CPT	HT1080 IDH1KD tx	TDP1 cell noCPT	IL-1B inflam inh	HT1080NT lethal
COc1ccc(NC(=O)c2cc(-c3ccc(C)c(C)c3O)n[nH]2)cc1Cl	0%	?	?	?	26	?
O=C1CC(=C(c2ccccc2)c2ccccc2)C(=O)N1CCCCN1CCN(c2ccccc2)CC1	-12%	15µM*	16µM*	9.2µM*	?	18µM*
COc1ccc(CCNC(=O)c2ccc(Nc3nc4ccccc4n4nnnc34)cc2)cc1OC	.	-27%	.	?	.	.
Clc1cccc(CNc2cc(-c3ccccc3)nc3nncn23)c1	.	15µM*	.	15µM*	.	.
CN(CC(=O)Nc1ccc(Cl)c(Cl)c1)C1CCCCC1	-10%	?	9%	?	-10	11%
CC(C)c1c(C(=O)N/N=C/c2ccc(C(F)(F)F)cc2)nnn1-c1nonc1N	-19%	15µM*	26µM*	13µM*	18	?
Cc1cc(C)cc(C(=O)Nc2c3c(nn2-c2ccccc2C)CS(=O)(=O)C3)c1	.	-9%	.	-23%	.	.
c1cc[n+](CCC[n+]2ccccc2)cc1	-2%	-2%	6%	17%	30	-3%
CC(C)CCn1c(Oc2ccccc2F)nc2c1c(=O)n(C)c(=O)n2C	.	18µM*	.	?	.	.
C=CCn1c(SCCN)nnc1-c1cccc(S(=O)(=O)N2CCOCC2)c1	0%	-28%	5%	?	17	6%
O=C(CN1C(=O)CCC1=O)Nc1nc(-c2nc3ccccc3s2)cs1	?	11%	18%	-14%	-57*	13%
Cn1cc(-c2nc3cncnc3n(C3CC3)c2=O)c2ccccc21	.	-5%	.	4%	.	.
COc1ccc(OC)c(CN2CCN(S(=O)(=O)c3ccccc3)CC2)c1	7%	-2%	7%	-20%	25	2%
O=C(COn1nnc2ccc(S(=O)(=O)N3CCOCC3)cc21)Nc1c(F)c(F)c(F)c(F)c1F	-6%	-25%	2%	?	4	-3%
CCCCNC(=O)C(NC(=O)c1cccc2ccccc12)C(=O)c1ccccc1 (stereo not drawn)	.	?	-24%	?	29	18%
CC(Oc1ccccc1)C(=O)Nc1nc(-c2ccccn2)cs1 (stereo not drawn)	-9%	3.7µM*	?	3.3µM*	-103*	-29%
CCc1ccc(NC(=O)CSc2nccn(-c3ccc4c(c3)OCCO4)c2=O)cc1	-15%	18µM*	-30%	?	-9	-20%
CCOC(=O)/C(=C/C=C1\Sc2ccccc2N1CC)C(C)=O	3%	21µM*	-4%	21µM*	-69*	0%
COc1cccc(C2C(C(=O)c3ccc(C)o3)=C(O)C(=O)N2c2cc(C)on2)c1 (stereo not drawn)	-5%	23µM*	1%	?	0	0%
O=C(NCc1ccc(F)cc1)c1cc(-c2ccc(Cl)cc2)n[nH]1	.	7.3µM*	.	8.2µM*	.	.
CCOc1ccc(NC(=O)C2CC(=O)NC(=Nc3ccc(Cl)c(Cl)c3)S2)cc1 (stereo not drawn)	.	-16%	.	-1%	.	.
Cc1ccc(-n2nc3c(n2)/C(=N/O)CC/C3=N\O)cc1	-6%	?	-24%	16µM*	-23	-6%
Cc1cc(C)c(C(=O)c2ccc(C(=O)NC(C)(C)C)cc2)c(C)c1	.	-19%	-4%	-27%	-15	4%
CC(=O)c1cc2c(cc1NS(=O)(=O)c1ccc(C)cc1)OCCO2	-12%	23µM*	16µM*	21µM*	7	?

High-throughput results: PubChem BioAssay, National Center for Advancing Translational Sciences (NCATS)
